Results taken from PubChem BioAssay (NCATS).
Results filed as inconclusive are left out. Activity calls are given as the source filed them. The call rests on the fitted dose curve; in most records, active means well fitted inhibition curve with a large enough effect; inconclusive means small, poorly fitted or top-dose-only effect; inactive means flat fitted curve, though single readings scatter.

What was measured:
CRL-7250 = normal cell line; assay: Cytotoxic Profiling of Annotated Libraries Using Quantitative High-Throughput Screening (AID 1296008); details: Five cell lines viability, CellTiter-Glo ATP luminescence, 48-72 h; max response: stronger effect = lower value; on max response: on the % scale 0 is the no-effect control and ±100 the full control effect
Summary of the method: (§1)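 Cells exposed to compounds for 48 or 72 hr at 37 degrees Celsius. Viability read as ATP-coupled luminescence with CellTiter-Glo after 10 min at room temperature.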

HEK293 = assay: as above; details: Five cell lines viability, CellTiter-Glo ATP luminescence, 48-72 h; max response: stronger effect = lower value
Summary of the method: as §1

HaCat = assay: as above; details: Five cell lines viability, CellTiter-Glo ATP luminescence, 48-72 h; max response: stronger effect = lower value
Summary of the method: as §1

KB-3-1 = assay: as above; details: Five cell lines viability, CellTiter-Glo ATP luminescence, 48-72 h; max response: stronger effect = lower value
Summary of the method: as §1

NIH3T3 = assay: as above; details: Five cell lines viability, CellTiter-Glo ATP luminescence, 48-72 h; max response: stronger effect = lower value
Summary of the method: as §1

HEK293T = assay: qHTS assay to identify novel small-molecules to repurpose for Merkel cell carcinoma treatment (AID 1296009); details: MCC and control cell lines, CellTiter-Glo viability, 72 h; series mostly up to 44.8 µM
Summary of the method: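 Dose-response viability screen; 72 hr exposure at 37 degree celsius; CellTiter-Glo added, 10 min room temperature, luminescence read; RLUs scaled between no-cell and DMSO wells.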
Further: nearly all actives have a fitted effect of over 60% in size.

CC(=O)c1c(O)cc2c(c1C)C(=O)CC(O)C2 (stereo not drawn)
inactive: max response (CRL-7250) 4.51% | outcome (HEK293) | max response (HaCat) 1.58% | max response (KB-3-1) 9.72% | max response (NIH3T3) 1.74% | Potency (HEK293T)

COc1ccccc1-n1c(SCC(=O)Nc2nc3ccc(C)cc3s2)nc2c(c1=O)SCC2
inactive: max response (CRL-7250) 2.47% | outcome (HEK293) | max response (HaCat) -3.57% | max response (KB-3-1) 6.25% | max response (NIH3T3) 3.32% | Potency (HEK293T)

CC(C)=CCC[C@](C)(O[C@@H]1O[C@H](CO[C@@H]2OC[C@@H](O)[C@H](O)[C@H]2O)[C@@H](O)[C@H](O)[C@H]1O)[C@H]1CC[C@]2(C)[C@@H]1[C@H](O)C[C@@H]1[C@@]3(C)CC[C@H](O[C@@H]4O[C@H](CO)[C@@H](O)[C@H](O)[C@H]4O[C@@H]4O[C@H](CO)[C@@H](O)[C@H](O)[C@H]4O)C(C)(C)[C@@H]3CC[C@]12C
inactive: outcome (CRL-7250) | outcome (HEK293) | max response (HaCat) -10.6% | outcome (KB-3-1) | outcome (NIH3T3) | Potency (HEK293T)

CC[C@H]1OC(=O)[C@H](C)[C@@H](O[C@H]2C[C@@](C)(OC)[C@@H](O)[C@H](C)O2)[C@H](C)[C@@H](O[C@@H]2O[C@H](C)C[C@H](N(C)C)[C@H]2O)[C@@](C)(O)C[C@@H](C)[C@@H]2N[C@@H](COCCOC)OC([C@H]2C)[C@]1(C)O
inactive: max response (CRL-7250) -11.1% | outcome (HEK293) | max response (HaCat) -20.8% | outcome (KB-3-1) | max response (NIH3T3) -6.11% | Potency (HEK293T)

COc1cc(CC(COC2OC(CO)C(O)C(O)C2O)c2cc(/C=C/CO)cc(OC)c2O)ccc1O (stereo not drawn)
inactive: outcome (CRL-7250) | outcome (HEK293) | max response (HaCat) 1.49% | max response (KB-3-1) 1.74% | outcome (NIH3T3) | Potency (HEK293T)

COC(=O)C1=CO[C@@H](O[C@@H]2O[C@H](CO)[C@@H](O)[C@H](O)[C@H]2O)[C@@H]2[C@@H](C)[C@@H](O)C[C@H]12
inactive: max response (CRL-7250) -3.5% | outcome (HEK293) | max response (HaCat) -10.2% | outcome (KB-3-1) | max response (NIH3T3) 2.94% | Potency (HEK293T)

C=CC1(C)CC(OC(=O)C(=C)C(O)COC(C)=O)C(C(=C)C(=O)OC)C(O)C1C(=C)CO (stereo not drawn)
inactive: outcome (CRL-7250) | outcome (HEK293) | max response (HaCat) -1.47% | max response (KB-3-1) 1.8% | max response (NIH3T3) 0.638% | Potency (HEK293T)

CC1CCCC2OC2C(=O)c2c(O)cc(O)cc2CC(=O)O1 (stereo not drawn)
inactive: max response (CRL-7250) -0.57% | outcome (HEK293) | max response (HaCat) -2.51% | max response (KB-3-1) 3.41% | outcome (NIH3T3) | Potency (HEK293T)

O=S(=O)(Nc1ccc(C(O)(C(F)(F)F)C(F)(F)F)cc1)c1cccs1
inactive: max response (CRL-7250) 2.89% | outcome (HEK293) | max response (HaCat) 2.6% | max response (KB-3-1) 6.97% | outcome (NIH3T3) | Potency (HEK293T)

CN1C(=O)N[C@@H](Cc2c[nH]c3c(Cl)cccc23)C1=O
inactive: max response (CRL-7250) -3.21% | outcome (HEK293) | max response (HaCat) -0.267% | max response (KB-3-1) -1.43% | outcome (NIH3T3) | Potency (HEK293T)

CC(C)[C@@H](C)/C=C/[C@@H](C)[C@H]1CC[C@H]2C3=CC=C4C[C@@H](O)CC[C@]4(C)[C@H]3CC[C@]12C
inactive: max response (CRL-7250) -9.59% | outcome (HEK293) | max response (HaCat) -1.06% | outcome (KB-3-1) | max response (NIH3T3) -4.11% | Potency (HEK293T)

CC(=O)O[C@@]1(C)C[C@@H](O)[C@]2(O)C=CO[C@@H](O[C@@H]3O[C@H](CO)[C@@H](O)[C@H](O)[C@H]3O)[C@@H]21
inactive: max response (CRL-7250) -0.355% | outcome (HEK293) | max response (HaCat) 3.46% | outcome (KB-3-1) | outcome (NIH3T3) | Potency (HEK293T)

CC(=O)N[C@H]1[C@H](O[C@H]2CC[C@@]3(C)C(CC[C@]4(C)C3CC=C3C5CC(C)(C)CC[C@]5(C(=O)O)[C@H](O[C@@H]5O[C@H](CO)[C@@H](O)[C@H](O)[C@H]5O)C[C@]34C)C2(C)C)O[C@H](CO[C@@H]2OC[C@H](O)[C@H](O)[C@H]2O[C@@H]2OC[C@@H](O)[C@H](O)[C@H]2O)[C@@H](O)[C@@H]1O (stereo partly drawn)
inactive: outcome (CRL-7250) | outcome (HEK293) | max response (HaCat) -15.2% | max response (KB-3-1) 2.21% | max response (NIH3T3) -4.54% | outcome (HEK293T) inactive [at 9.27 µM]

C[C@@H]1CC[C@]2(C(=O)O)CC[C@]3(C(=O)O)C(=CCC4[C@@]5(C)CC[C@H](O[C@@H]6O[C@@H](C)[C@H](O[C@@H]7O[C@H](CO)[C@@H](O)[C@H](O)[C@H]7O)[C@@H](O)[C@H]6O)C(C)(C)C5CC[C@]43C)C2[C@H]1C (stereo partly drawn)
inactive: max response (CRL-7250) 0.369% | outcome (HEK293) | max response (HaCat) -0.856% | outcome (KB-3-1) | outcome (NIH3T3) | Potency (HEK293T)

CC(/C=C/C1(O)C(C)CC(O)CC1(C)C)OC1OC(CO)C(O)C(O)C1O (stereo not drawn)
inactive: max response (CRL-7250) 1.42% | outcome (HEK293) | max response (HaCat) -9.66% | outcome (KB-3-1) | outcome (NIH3T3) | Potency (HEK293T)

CCOC(=O)N1CCC(NCCNC(=O)c2ccccc2C)CC1
inactive: max response (CRL-7250) 3.66% | outcome (HEK293) | max response (HaCat) -7.3% | max response (KB-3-1) 6.5% | outcome (NIH3T3) | Potency (HEK293T)

C/C=C(\C)C(=O)O[C@H]1[C@@H](O[C@]2(COC(=O)CC(C)C)O[C@H](COC(=O)C(C)C)[C@@H](OC(C)=O)[C@@H]2O)O[C@H](COC(C)=O)[C@@H](O)[C@@H]1O
inactive: outcome (CRL-7250) | outcome (HEK293) | max response (HaCat) 0.832% | max response (KB-3-1) 4.8% | max response (NIH3T3) 0.154% | Potency (HEK293T)

CC1(C)O[C@@]2(C)CC[C@@H]1C[C@@H]2OC1OC(CO)C(O)C(O)C1O (stereo partly drawn)
inactive: outcome (CRL-7250) | outcome (HEK293) | max response (HaCat) -5.55% | outcome (KB-3-1) | max response (NIH3T3) -8.31% | Potency (HEK293T)
